Screening results (PubChem)
MmCpn inh: Inhibitors of TCP-1 ring complex (TRiC) of Methanococcus maripaludis (MmCpn): qHTS | purified Mm-Cpn ATPase, ADP Transcreener TR-FRET | Potency, µM (doses to about 76.9 µM), for the others: at the highest dose activity, negative = inhibition, hits mostly inhibitors | 330,000 tested, 0.031% active | AID 504842, 2011; note: potency is the fitted concentration of half-maximal effect; % is set by controls: 0 for no effect and ±100 for the full control effect; nearly all actives have a fitted effect of over 80% in size
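Inhibition of chaperonin ATP hydrolysis is measured as reduced ADP production, detected by competitive TR-FRET in which signal falls with ADP. Final enzyme 25 nM and ATP 10 uM, reacted 30 min at 37°C.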
HEK293 tox: qHTS of GLP-1 Receptor Inverse Agonists: Cytotox Screen | HEK293 cAMP-luciferase reporter cells, luminescence, 24 h | Potency, µM (titrated, usually from 38.3 µM), inactives show at the top dose activity change, negative = inhibition, most hits filed as inhibitors | 410,000 tested, 0.13% active;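 note: loss of luciferase light is scored as toxicity; potency is the fitted concentration of half-maximal effect; % is set by controls: 0 for no effect and ±100 for the full control effect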
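1536-well qHTS counterscreen of the MLSMR; 200 cells/uL, 12 h pre-incubation, 23 nL cpd, 24 h at 37 deg C 5% CO2, luciferase detection reagent, 12 min RT, luminescence. Inhibition = undesired.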
CCT chaperon mod: High-Throughput Screening for Modulators of Cytosolic Chaperonin Activity | purified chaperonin ATPase assay, HTRF ADP detection, 30 min | activity change, % (concentration not given with the values), hits read low | 360,000 tested, 0.3% active | AID 651819, 2012; in the data active = activity change below about -30%; note: % is set by controls: 0 for no effect and ±100 for the full control effect
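ATPase activity: ADP formed was measured by HTRF Transcreener (665/615 nm ratio) after 30 min at 37 deg C with 10 uM ATP. Compounds screened at one 76 uM concentration against 40 or 20 nM TRiC in Tris pH 7.4/KCl/MgCl2/DTT buffer.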
uPA generation: qHTS for Inhibitors of Cell Surface uPA Generation | AID 540303, 2011 | 330,000 tested, 0.31% active | Potency, µM (highest dose often 38.3 µM), for the others: at the top dose activity change, negative = inhibition, hits mostly inhibitors | cell surface uPA generation assay, qHTS; active = well fitted inhibition curve with a large enough effect; inconclusive = small, poorly fitted or top-dose-only effect; inactive = no such curve, though single readings can be large or run the other way; tested in mouse RAW 264.7 cells; note: potency is the fitted concentration of half-maximal effect; % is set by controls: 0 for no effect and ±100 for the full control effect; nearly all actives have a fitted effect of over 55% in size
GLP1R ag: qHTS of GLP-1 Receptor Agonists; 380,000 tested, 0.007% active; HEK293 GLP-1R CRE-luciferase, luminescence, 4-6 h; cells express a hypersensitive GLP-1R form; Glucagon-like peptide 1 receptor (Homo sapiens), P43220; Potency, µM (doses to about 45.6 µM), for the others: top-dose activation, usual class: activators; AID 624172, 2012; note: potency is the fitted concentration of half-maximal effect; % of control where 0% means no effect
Target sequence (P43220 whole entry, looked up): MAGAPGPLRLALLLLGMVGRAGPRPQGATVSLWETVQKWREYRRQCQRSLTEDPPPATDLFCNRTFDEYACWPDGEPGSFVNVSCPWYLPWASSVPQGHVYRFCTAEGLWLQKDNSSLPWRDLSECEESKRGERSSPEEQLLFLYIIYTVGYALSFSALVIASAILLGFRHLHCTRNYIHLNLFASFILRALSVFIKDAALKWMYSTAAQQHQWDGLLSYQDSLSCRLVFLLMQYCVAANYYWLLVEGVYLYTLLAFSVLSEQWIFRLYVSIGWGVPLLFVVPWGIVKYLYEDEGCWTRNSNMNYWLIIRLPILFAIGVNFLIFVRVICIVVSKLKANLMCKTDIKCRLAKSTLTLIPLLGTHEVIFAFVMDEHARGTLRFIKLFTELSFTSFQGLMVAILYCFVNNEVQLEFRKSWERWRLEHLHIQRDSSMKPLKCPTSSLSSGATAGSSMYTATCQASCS
GLP-1R inv ag: qHTS of GLP-1 Receptor Inverse Agonists (Inhibition Mode). AID 624417, 2012. Potency, µM (titrated, usually from 38.3 µM), without a hit: at the highest dose activity change, negative = inhibition, hits mostly inhibitors. HEK293 GLP-1R CRE-luciferase, luminescence, 24 h; GLP-1R form is constitutively active. 410,000 tested, 1.6% active. Glucagon-like peptide 1 receptor (Homo sapiens), P43220; note: potency is the fitted concentration of half-maximal effect; % is set by controls: 0 for no effect and ±100 for the full control effect; nearly all actives have a fitted effect of over 55% in size
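Assay principle: reduced luminescence from a cAMP-responsive reporter in HEK293 cells co-expressing a constitutively active GLP-1R. Conditions: 24 hr compound incubation, 37 deg C, 5% CO2.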
An asterisk follows results filed as active; ? = inconclusive; . = not tested or not shown; ! = a repeat was not active; [ ] = another dose, or the depositor's remark. Sampled rows, rich in hits. Any-hit rate of the full collection: about 2.2%. Unless noted, calls come from the whole dose curve; as a rule, active = well fitted curve in the direction sought with a large enough effect; inconclusive = small, poorly fitted or top-dose-only effect, or another doubt; inactive = no such curve, though single readings can be large; an effect the other way counts as inactive or inconclusive.

SMILES	MmCpn inh	HEK293 tox	CCT chaperon mod	uPA generation	GLP1R ag	GLP-1R inv ag
CCCc1ccc(C(=O)NNc2cccc(C)c2)cc1	-1%	?	0	7%	12%	2.8µM*
COc1ccc2c(c1)c(=O)c(C(=O)c1ccccc1)cn2CC(=O)Nc1ccc2c(c1)OCO2	.	-2%	.	.	1%	-1%
O=C1CC(c2ccc3c(c2)OCCO3)Oc2ccc([N+](=O)[O-])cc21 (centres undefined)	-6%	6%	0	10µM*	-8%	-36%
CC1CCN(C(=O)COC(=O)CCCN2C(=O)c3cccc4cccc(c34)C2=O)CC1	3%	10%	-94*	16%	27%	13%
CC(C)Oc1ccc(C(CCN)C2CCCCC2)cc1 (centres undefined)	-1%	?	-1	-12%	-1%	10µM*
COc1ccc(N2CCN(Cc3nc4c(c(=O)[nH]c(=O)n4C)n3Cc3ccccc3F)CC2)cc1	.	1%	.	.	.	-7%
CCN(C(=O)CSc1nc2ccccc2nc1Cc1cccc(OC)c1)c1cccc(C)c1	.	-4%	.	.	.	11µM*
CCN(CC)CCNC(=O)C1CCN(S(=O)(=O)c2c(C)noc2/C=C/c2ccccc2F)CC1	-3%	?	1	?	21%	3.2µM*!
N#CC1(Cc2ccccc2)c2ccccc2C=CN1C(=O)c1ccccc1 (centres undefined)	-1%	8%	-1	-4%	-6%	8.9µM*
Cc1nn(Cc2c(F)c(F)c(F)c(F)c2F)c(C)c1NC(=O)c1ccc(COc2ccccc2Cl)o1	-1%	-7%	1	-11%	-3%	10µM*
Cc1ccc(-c2nnc(CSc3nnc(COc4cccc5ccccc45)n3-c3ccccc3)o2)cc1	0%	6%	-1	3%	17%	11µM*
COc1ccc(/C=C/C(=O)c2ccc([N+](=O)[O-])o2)cc1OC	-1%	-9%	0	2.5µM*	-15%	19%
N#CC(C#N)=c1ccc2c(c1)N1C3=C(CCCC3)CC3CCCCC31N=2 (centres undefined)	-2%	-12%	1	3%	15%	12%
CCC(NC(=O)Nc1nccs1)(C(F)(F)F)C(F)(F)F	0%	-4%	4	1%	-4%	?
O=C(C(Cc1ccccc1)N1C(=O)c2ccccc2C1=O)N1c2ccccc2CCc2ccccc21 (centres undefined)	-8%	6%	-4	?	-1%	13µM*
CC1CC(C)CN(C(=O)C(C)N2CCN(S(=O)(=O)c3ccc(C(F)(F)F)cc3)CC2)C1 (centres undefined)	.	-5%	3	-1%	4%	10µM*
CC(Oc1ccc(-c2ccccc2)c(F)c1)c1ccn(S(=O)(=O)c2ccc(Br)cc2)n1 (centres undefined)	1%	-5%	-2	3%	-2%	7.1µM*
C/C(=N\NC(=O)c1cc(C)nc2ccccc12)c1ccncc1	5%	-33%	-2	-15%	-1%	-17%
CCN1CCC(N(Cc2cccc(OC)c2)C(=O)Nc2cccc(C(F)(F)F)c2)CC1	.	-1%	.	.	.	?
COc1ccc(CCNC(=O)CCc2ccc(OC)cc2)cc1	-2%	3%	0	2%	-2%	10%
CCOC(=O)c1c(NC(=O)COc2ccc(Br)cc2)sc(C(C)=O)c1C	.	0%	.	.	.	9%
COc1ccc2nc(Nc3nc(CSc4nc5ccccc5[nH]4)cc(=O)[nH]3)nc(C)c2c1	1%	-2%[1.53 µM]	0	-7%	2%	?
CCOC(=O)c1c(-c2ccccc2)oc2ccc(NS(=O)(=O)c3cc(C)c(C)cc3C)cc12	.	8%	.	.	.	4.5µM*
O=C(COc1ccccc1F)Nc1ccc2nc(SCC(=O)N3CCCC3)sc2c1	.	-15%	.	.	.	-2%
CCOc1ccc(Nc2nc(NCC3CCCO3)c3ccccc3n2)cc1 (centres undefined)	-1%	?	2	-9%	2%	3.5µM*
SMILES	MmCpn inh	HEK293 tox	CCT chaperon mod	uPA generation	GLP1R ag	GLP-1R inv ag
CCCn1c(SCC#N)nc2c(c1=O)C1(CCCC1)Cc1ccccc1-2	-1%	-12%	0	-3%	0%	?
COc1ccc2c(c1OC)C(=O)N(c1ccc(F)cc1)C2	0%	4%	-40*	-12%	24%	1%
CC(=O)c1ccc(-c2cccc([C@H]3[C@@H]4C=CC[C@@H](C)[C@@H]4C(=O)N3Cc3ccccc3)c2)cc1	-4%	-1%	-2	?	5%	10µM*
CC1C(=NO)C(C)C(c2ccccc2)NC1c1ccccc1 (centres undefined)	0%	6%	0	.	-3%	0%
COC(=O)c1cc2sccc2n1Cc1ccc(F)cc1Cl	.	-1%	.	.	.	?
CCOc1ccc(-c2c(C)nn3c(C)c(C(=O)NCC(C)c4ccccc4)cnc23)cc1OCC (centres undefined)	.	-9%	.	.	.	7%
CC(=O)C1=C(O)C(=O)N(c2cc(C(C)(C)C)on2)C1c1ccc(Br)cc1 (centres undefined)	-2%	0%	3	.	3%	8.9µM*
CCN(CC)S(=O)(=O)c1ccc2oc(SCc3ccc(F)cc3)nc2c1	1%	-1%	-1	-3%	7%	11µM*
O=C(Nc1cc(F)ccc1F)N1CCC(CN2CCCC2)CC1	.	-1%	.	.	.	16%
C/C(=N\NC(=O)c1cc(C)nc2ccccc12)c1ccccn1	-1%	3.2µM*	-1	?	-6%	?
O=S(=O)(NCC(c1ccc2c(c1)OCO2)N1CCOCC1)c1ccc(Br)cc1 (centres undefined)	2%	-3%	-1	-2%	9%	?
O=C(NCCCn1ccnc1)c1ccc(N2CCCCCC2)c([N+](=O)[O-])c1	1%	-1%	0	1%	15%	5µM*
C(=C\c1ccccc1)/CSc1nnc(-c2ccncc2)n1Cc1ccco1	0%	-1%	-2	-1%	25%	-11%
CCOC(=O)c1c(NC(=O)c2cccs2)sc2c1CCCC2	0%	-1%	1	1%	0%	13%
CCC(C)(C)c1ccc(OCCCC[n+]2cccc(C)c2C)c(C(C)(C)CC)c1	0%	?	2	8.9µM*	-4%	?
CCOc1ccc2[nH]cc(C(=O)N3CCN(C4CCCCC4)CC3)c(=O)c2c1	.	-16%	-57*	0%	-5%	9%
O=C(N[C@H]1CCC(=O)N([C@H](CSc2ccc(Br)cc2)Cc2ccccc2)CC1)OCc1ccccc1	2%	-27%	0	-13%	10%	4µM*
Cc1nn(Cc2ccccc2)c(C)c1NC(=O)CCCn1nc([N+](=O)[O-])c(Cl)c1C	0%	2%	-2	2%	8%	-15%
COC(=O)C1CCN(c2nc3ccccc3nc2C(C#N)C(=O)NCCc2ccccc2)CC1 (centres undefined)	2%	5%	-1	1%	-3%	-15%
